“And” between values parts separate entries of the source, which are not always exact repeats. Equal values may be shown once. Among all 5,500 compounds or so, about 2,000 (36%) were called active. Inconclusive results (about 18%) are left out. This is one part of the list. Unmarked numbers belong to inactive results. No stated cut-off is given here; in the data, active means normalized growth mostly below about 0.91 (no sharp cut-off); inconclusive means no clear call, values can overlap the other calls; inactive means mostly above about 0.92.
Experiment: chemical genetic growth profiling, strain panel (AID 1159580);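 further: tested at 20 µM; growth read once vehicle control cultures reached saturation at 30 °C; 1 = growth at the plate median or of vehicle wells; lower values mean less growth of the strain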
Conditions: S. cerevisiae deletion strains, growth OD

Cc1c(Cl)cccc1Nc1ccccc1C(=O)O
normalized growth (locus YAL021C, strain ccr4, hits give low values): 0.863 (active)
normalized growth (locus YAL026C, strain drs2, hits give low values): 0.805 (active)
normalized growth (locus YAL030W, strain snc1, hits give low values): 0.842 (active)
normalized growth (locus YBL061C, strain skt5, hits give low values): 0.81 (active)
normalized growth (locus YBR009C, strain hhf1, hits give low values): 0.82 (active)
normalized growth (locus YBR021W, strain FUR4, hits give low values): 0.74 (active)
normalized growth (locus YBR023C, strain chs3, hits give low values): 0.801 (active)
normalized growth (locus YBR171W, strain sec66, hits give low values): 0.729 (active)
normalized growth (locus YBR229C, strain ROT2, hits give low values): 0.848 (active)
normalized growth (locus YBR231C, strain swc5, hits give low values): 0.825 (active)
normalized growth (locus YBR279W, strain paf1, hits give low values): 0.839 (active)
normalized growth (locus YCL011C, strain gbp2, hits give low values): 0.83 (active)
normalized growth (locus YCL016C, strain dcc1, hits give low values): 0.827 (active)
normalized growth (locus YCL029C, strain bik1, hits give low values): 0.812 (active)
normalized growth (locus YCL061C, strain MRC1, hits give low values): 0.842 (active)
normalized growth (locus YCL069W, strain vba3, hits give low values): 0.815 (active)
normalized growth (locus YCR088W, strain abp1, hits give low values): 0.812 (active)
normalized growth (locus YDL005C, strain med2, hits give low values): 0.865 (active)
normalized growth (locus YDL035C, strain GPR1, hits give low values): 0.848 (active)
normalized growth (locus YDL040C, strain nat1, hits give low values): 0.83 (active)
normalized growth (locus YDL074C, strain BRE1, hits give low values): 0.75 (active)
normalized growth (locus YDL101C, strain DUN1, hits give low values): 0.929
normalized growth (locus YDL134C, strain PPH21, hits give low values): 0.817 (active)
normalized growth (locus YDL185W, strain tfp1, hits give low values): 0.956
normalized growth (locus YDL192W, strain arf1, hits give low values): 0.796 (active)
normalized growth (locus YDR001C, strain nth1, hits give low values): 0.804 (active)
normalized growth (locus YDR069C, strain doa4, hits give low values): 0.897 (active)
normalized growth (locus YDR101C, strain arx1, hits give low values): 0.835 (active)
normalized growth (locus YDR137W, strain rgp1, hits give low values): 0.464 (active)
normalized growth (locus YDR150W, strain NUM1, hits give low values): 0.836 (active)
normalized growth (locus YDR159W, strain sac3, hits give low values): 0.615 (active)
normalized growth (locus YDR162C, strain NBP2, hits give low values): 0.709 (active)
normalized growth (locus YDR195W, strain ref2): 1.15 [resistant] (active)
normalized growth (locus YDR297W, strain sur2, hits give low values): 0.835 (active)
normalized growth (locus YDR318W, strain mcm21, hits give low values): 0.793 (active)
normalized growth (locus YDR334W, strain swr1, hits give low values): 0.812 (active)
normalized growth (locus YDR335W, strain msn5, hits give low values): 0.836 (active)
normalized growth (locus YDR388W, hits give low values): 0.79 (active)
normalized growth (locus YDR392W, strain spt3, hits give low values): 0.225 (active)
normalized growth (locus YDR502C, strain sam2, hits give low values): 0.802 (active)
normalized growth (locus YEL003W, strain gim4, hits give low values): 0.839 (active)
normalized growth (locus YEL037C, strain rad23, hits give low values): 0.836 (active)
normalized growth (locus YEL061C, strain CIN8 (second series), hits give low values): 0.819 (active)
normalized growth (locus YEL061C, strain CIN8, hits give low values): 0.855 (active)
normalized growth (locus YER015W, strain faa2, hits give low values): 0.848 (active)
normalized growth (locus YER016W, strain bim1, hits give low values): 0.856 (active)
normalized growth (locus YER110C, hits give low values): 0.769 (active)
normalized growth (locus YER111C, strain swi4, hits give low values): 0.831 (active)
normalized growth (locus YER155C, strain BEM2 (second series), hits give low values): 0.595 (active)
normalized growth (locus YER155C, strain BEM2, hits give low values): 0.684 (active)
normalized growth (locus YER167W, strain BCK2, hits give low values): 0.812 (active)
normalized growth (locus YFR010W, strain ubp6, hits give low values): 0.876 (active)
normalized growth (locus YGL078C, strain dbp3, hits give low values): 0.958
normalized growth (locus YGL086W, strain mad1, hits give low values): 0.815 (active)
normalized growth (locus YGL167C, strain pmr1, hits give low values): 0.757 (active)
normalized growth (locus YGL173C, strain kem1, hits give low values): 0.819 (active)
normalized growth (locus YGL227W, strain vid30, hits give low values): 0.808 (active)
normalized growth (locus YGL240W, strain doc1, hits give low values): 0.791 (active)
normalized growth (locus YGL248W, strain PDE1, hits give low values): 0.841 (active)
normalized growth (locus YGL253W, strain hxk2, hits give low values): 0.706 (active)
normalized growth (locus YGR078C, strain PAC10, hits give low values): 0.814 (active)
normalized growth (locus YGR135W, strain pre9, hits give low values): 0.792 (active)
normalized growth (locus YGR252W, strain gcn5, hits give low values): 0.609 (active)
normalized growth (locus YHR013C, strain ard1, hits give low values): 0.854
normalized growth (locus YHR027C, strain rpn1, hits give low values): 0.843 (active)
normalized growth (locus YHR030C, strain SLT2, hits give low values): 0.827 (active) and 0.555 (active)
normalized growth (locus YHR079C, strain IRE1 (second series), hits give low values): 0.793 (active)
normalized growth (locus YHR079C, strain IRE1, hits give low values): 0.633 (active)
normalized growth (locus YHR094C, strain hxt1, hits give low values): 0.796 (active)
normalized growth (locus YHR129C, strain ARP1, hits give low values): 0.837 (active)
normalized growth (locus YHR142W, strain chs7, hits give low values): 0.586 (active)
normalized growth (locus YHR200W, strain rpn10, hits give low values): 0.789 (active)
normalized growth (locus YIL066C, strain RNR3, hits give low values): 0.839 (active)
normalized growth (locus YIL073C, strain SPO22, hits give low values): 0.776
normalized growth (locus YIL125W, strain kgd1, hits give low values): 0.966
normalized growth (locus YIR030C, strain dcg1, hits give low values): 0.792 (active)
normalized growth (locus YJL092W, strain hpr5, hits give low values): 0.814 (active)
normalized growth (locus YJL095W, strain BCK1 (second series), hits give low values): 0.828 (active)
normalized growth (locus YJL095W, strain BCK1, hits give low values): 0.594 (active) and 0.648 (active)
normalized growth (locus YJL115W, strain asf1, hits give low values): 0.854 (active)
normalized growth (locus YJL129C, strain trk1, hits give low values): 0.442 (active)
normalized growth (locus YJL134W, strain LCB3, hits give low values): 0.842 (active)
normalized growth (locus YJL154C, strain vps35, hits give low values): 0.845 (active)
normalized growth (locus YJL164C, strain tpk1, hits give low values): 0.803 (active)
normalized growth (locus YJL166W, strain qcr8, hits give low values): 0.756 (active)
normalized growth (locus YJL168C, strain set2, hits give low values): 0.797 (active)
normalized growth (locus YJL187C, strain SWE1 (second series), hits give low values): 0.851 (active)
normalized growth (locus YJL187C, strain SWE1, hits give low values): 0.832 (active)
normalized growth (locus YJR043C, strain POL32, hits give low values): 0.867
normalized growth (locus YJR066W, strain TOR1, hits give low values): 0.731 (active)
